From PubChem
Shown is part of a subset that was picked to be rich in hits.
KDM5B inhibitor – Primary screen for KDM5B Histone Demethylases FDH-coupled qHTS; Lysine-specific demethylase 5B (Homo sapiens), Q9UGL1; KDM5B demethylase, FDH-coupled NADH fluorescence (FDH is formaldehyde dehydrogenase); Potency, µM (doses to about 57.7 µM), usual class: inhibitors; hit rate 2.6% among 220,000; AID 1347165, 2019; active means well fitted inhibition curve with a large enough effect; further: nearly all actives have a fitted effect of over 70% in size
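Measured: NADH fluorescence change, 30 min, RT. System: KDM5BΔAP 200 nM final, H3K4me3 peptide, α-KG, Fe(II), ascorbate, NAD⁺ plus FDH, pH 7.5 HEPES. Compounds: titrated, 10 min pre-incubation with enzyme.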
Large screens that a line does not name were inactive; ! = a repeat was not active.

O=C(O)c1ccc(-c2nc3ncccc3[nH]2)cc1	KDM5B inhibitor 28µM!
COc1ccc(CNC(=O)C[C@@H]2c3nc(NC(=O)c4c(F)cccc4F)sc3C[C@@H]3[C@](C)(CO)[C@H](O)CC[C@]32C)cc1	KDM5B inhibitor 28.2µM
O=C(Nc1cccnc1)[C@H]1CN(Cc2ccccc2)C[C@H]1C(=O)O	none
CCOc1ccc(NS(=O)(=O)c2ccc(C(=O)NC3CCN(CC)CC3)cc2)cc1	none
COc1cc(-c2nnc3n2C(C)(C)Cc2cc(C)c(C)cc2-3)cc(OC)c1OC	none
CC(=O)c1cccc(NC(=O)Cn2ccn3nc(-c4ccccc4)cc3c2=O)c1	none
COC[C@@H]1CN(c2cnccn2)C[C@H]1C(=O)NCC1CC1	KDM5B inhibitor 17.8µM
O=C(Nc1cnc(-c2cccc(Cl)c2)nc1)c1ccc(F)cc1F	none
Cc1ccc(N(C)S(=O)(=O)c2cccc(C(=O)NCCCN3CCCC3=O)c2)cc1	none
CCc1ccc(-c2nc(SCC(=O)NCC3CCCO3)c(-c3ccc(F)cc3)[nH]2)cc1 (centres undefined)	none
CNc1nc2c(s1)C(c1ccc(Cl)cc1)CC(=O)N2 (centres undefined)	KDM5B inhibitor 32µM
O=C(NC1CCN(c2cc(-c3cccs3)[nH]n2)CC1)c1cccc(F)c1	none
Cc1c(-c2ccc(F)cc2)[nH]c2ccc(CNC(=O)[C@@H]3CCCO3)cc12	KDM5B inhibitor 28µM
CNC(=O)c1cc(-c2ccccc2)cc2c1OCCN2Cc1cccnc1	KDM5B inhibitor 31.6µM
COc1ccc(C(=O)N[C@H]2C[C@H]3C(=O)Nc4ccc(-c5ccsc5)cc4C(=O)N3C2)cc1	none
CSc1ccc(CN(C)CC(=O)NC(=O)NCc2ccccc2)cc1	none
C#CCNC(=O)c1nc(-c2ccccc2)c2ccccn12	KDM5B inhibitor 32µM
C=C(C)CN1CCN(c2nc3c(c(=O)[nH]c(=O)n3C)n2Cc2ccccc2Cl)CC1	none
COc1ccc(C(=O)N2CCCCCCNC(=O)[C@@H]3CCC[C@@H]32)cn1	none
CCOC(=O)COc1ccc(/C=C(/C#N)c2nc3ccc(C)cc3[nH]2)cc1OCC	none
N#Cc1ccccc1S(=O)(=O)N[C@H]1CO[C@H]2[C@@H]1OC[C@H]2OC(=O)Nc1cccc(C(F)(F)F)c1	none
O=C(Cn1cnc2ccc(Br)cc2c1=O)N1CCCC1c1ccc2c(c1)OCCCO2 (centres undefined)	none
CCCCn1nc(C(=O)Nc2nc(-c3cccs3)cs2)c2ccccc2c1=O	none
Cc1cc2cc(C(=O)N(C)Cc3ccc4nsnc4c3)ccc2o1	none
Cc1c(-c2ccccc2F)[nH]c2ccc(CNC(=O)CCn3cnnc3)cc12	KDM5B inhibitor 32µM
CSc1cccc(NC(=O)c2cccc(C)c2)c1	none
O=C(Nc1cc(C(F)(F)F)ccc1Cl)c1nn(-c2cccc(Cl)c2)ccc1=O	none
O=C(NCCC(=O)N1CCN(c2ncccn2)CC1)c1ccc(F)cc1F	none
CC1CCc2noc(NC(=O)c3ccc(F)cc3)c2C1 (centres undefined)	none
COCCN1C(=O)CS(=O)C12CCN(C(=O)Nc1ccc3c(c1)OCCO3)CC2 (centres undefined)	none
COCCN1CCCCCC(O)c2cc(C(=O)NCCN3CCOCC3)ccc21 (centres undefined)	none
COc1ccc(CN2CCC3(CC(=O)NC3=O)C2)cc1OCc1ccccc1 (centres undefined)	none
COc1cccc(C(=O)N[C@H]2[C@H](O)[C@H](O)C[C@@H]2c2cccnc2)c1	none
C=CCOc1ccc(CNCc2ccco2)cc1OCC	none
Cc1[nH]c2ccc(C(=O)N(Cc3ccccc3F)C3CC3)cc2c1C	none
Nc1nc2c(s1)C(c1ccc(F)cc1F)CC(=O)N2 (centres undefined)	KDM5B inhibitor 32µM
CCOc1ccc(NC(=O)c2cnn(-c3ccc(C)cc3)c2-n2cccc2)cc1	none
Cc1cccc(C)c1NC(=O)CN1CCN(C(=O)CN(C)Cc2cnn(-c3ccccc3)c2)CC1	none
Cc1ccc(S(=O)(=O)N2CCCN(C(C(=O)NC3CC3)c3ccccc3)CC2)cc1 (centres undefined)	none
COc1nc2nc(CCc3ccccc3)n(C)c2cc1-c1ccnn1C	KDM5B inhibitor 39.8µM
Cn1cc(C(=O)NCc2nnc3n2C(C(=O)NC2CC2)CC3)cn1 (centres undefined)	none
CCc1ccc(Nc2ncnc3c2cnn3-c2cccc(C)c2)cc1	none
COc1ccc(NC(=O)c2nc(-c3ccccc3)n(-c3ccccc3Cl)n2)cc1	none
CC(C)(C)c1ccnc(N[C@H]2CO[C@H]3[C@@H]2OC[C@@H]3NC(=O)NCc2ccccc2)n1	none
Cc1ccc(OCc2nc(C3CCN(C(=O)Cn4nc(C)cc4C)CC3)no2)cc1	none
CC1(COc2cccnc2)COc2ccc(C(=O)NCCOc3ccccc3)cc2N1 (centres undefined)	KDM5B inhibitor 32µM
O=C(Nc1cccc(-c2nnc3n2CCCC3)c1)NC1CCCC1	none
COc1ccc(-c2ccnc(N[C@H]3CO[C@H]4[C@@H]3OC[C@@H]4NS(=O)(=O)c3cccs3)n2)cc1	KDM5B inhibitor 14µM
CC(=O)c1ccc(OCc2ccccc2)cc1O	none
Cc1ccc(S(=O)(=O)N(C)C(C)c2cc3ccccc3o2)cc1C (centres undefined)	none
CCOC(=O)C1CCCCC(=O)N1 (centres undefined)	none
COc1ccc(-c2cc3nc4c(c(=O)n3[nH]2)CN(C(=O)CN(C)S(=O)(=O)c2cnc[nH]2)CC4)cc1	KDM5B inhibitor 25.1µM
CCn1ccc(C(=O)N2c3ccccc3CC2c2nc(C(C)C)no2)n1 (centres undefined)	KDM5B inhibitor 25µM
O=C(NCc1ccnc2[nH]ccc12)c1cccnc1	none
CCc1ccc(-c2csc(NC3OC(=O)c4c3ccc(OC)c4OC)n2)cc1 (centres undefined)	none
COc1ccc(S(=O)(=O)Nc2ccc(CCc3nc4ccccc4n3C)cc2)cc1	none
OC(c1nc2ccccc2s1)(c1nc2ccccc2s1)C(F)(F)F	none
CN(C)c1ccc(CN2CCOC[C@H]2c2ncc(-c3ccncc3)[nH]2)cc1	none
CC(=O)Nc1ccc(C(=O)N(CCc2ccccc2)Cc2cccs2)s1	none
CCOc1ccc2c(n1)CCN(C(=O)Nc1ccc(CC)cc1)C2	none
CC(C)n1c(SCCCn2c(=O)c3c(ncn3C)n(C)c2=O)nc2ccccc21	none
COC(=O)c1ccc(C)c(NS(=O)(=O)c2ccc3ccccc3c2)c1	none
CCOP(=O)(OCC)c1nc(Cc2ccc(Cl)cc2)oc1NCc1ccc2c(c1)OCO2	none
Cc1ccccc1C(=O)N1CCCN(c2nnc3ccc(Cl)cn23)CC1	KDM5B inhibitor 25.1µM
COc1ccc2c(c1)OCCN(c1ccc(NC(=O)c3cccc(C)c3)cc1C(=O)O)C2	none
Cc1ccccc1CNC(=O)Cn1ccc2c(C)nn(C)c2c1=O	none
Cn1cnc2c(oc3nc(C4CCCCC4)c4c(c32)CCC4)c1=O	none
O=c1[nH]c(-c2ccc(F)cc2)nc2c1CCN(S(=O)(=O)c1cccs1)C2	KDM5B inhibitor 31.6µM
CC(=O)NC1CCCc2c1[nH]c1ccc(Cl)cc21 (centres undefined)	none
CCCN1CCC(NC(=O)CCc2c[nH]c3ccccc23)CC1	none
COc1ccc(C(=O)NC2CCCCCC2)cc1C	none
Cc1nc2cc(S(=O)(=O)N3CCOCC3)ccc2n1CCNC(=O)C1CC1	none
CC1(COCC2CC2)COc2ccc(C(=O)NCc3cccc(F)c3)cc2N1 (centres undefined)	KDM5B inhibitor 40µM
CCNc1ncnc2c1CN(C1CCCNCC1)C(=O)CN2C (centres undefined)	none
Cc1cccc(C)c1-c1nc(C(=O)NC2CC2)n2ccccc12	KDM5B inhibitor 100µM
Cc1cccc(C(=O)NC2CCCCCC2)n1	none
CC(C)(C)c1coc2cc3o/c(=N/O)c4c(c3cc12)CCC4	none
c1cn2c(NC3CCCCC3)c(-c3ccc(N4CCOCC4)cc3)nc2cn1	none
